Screens from PubChem.
This is a sample that favours compounds with a hit; in the whole collection about 4.6% have one here.
HTT-AS promoter: HTT-AS promoter activation | HEK293 HTT-AS promoter firefly luciferase reporter, 24 h; response scale: percent change from vehicle, -100% = no light | Potency, µM (titrated, usually from 57.5 µM), for the others: at the highest dose activity change, positive = activation, actives largely listed as activators | 0.24% of 48,000 active | AID 1508624; further: potency means the concentration at half of the fitted maximal effect; nearly all actives have a fitted effect of over 55% in size
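HEK293 Fluc reporter, 2,500 cells/well, 24 h pre-culture; cpds up to 57.5 uM final, 24 h 37 degrees C; Dual-Glo, 10 min RT; normalized vehicle = 0%, zero RLU = -100%.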
NTMT1 inh: blocks human N-terminal methyltransferase 1 activity; NTMT1 MTase-Glo SAH luminescence, purified enzyme; Potency, µM (titrated, usually from 114 µM), inactives show at the highest dose activity change, negative = inhibition, actives largely listed as inhibitors; 2.5% of 59,000 active; AID 1645870;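 further: potency means the concentration at half of the fitted maximal effect; plate controls were DMSO vehicle for no effect and no enzyme for full effect; nearly all actives have a fitted effect of over 65% in size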
Target sequence (Q9BV86 whole entry, looked up): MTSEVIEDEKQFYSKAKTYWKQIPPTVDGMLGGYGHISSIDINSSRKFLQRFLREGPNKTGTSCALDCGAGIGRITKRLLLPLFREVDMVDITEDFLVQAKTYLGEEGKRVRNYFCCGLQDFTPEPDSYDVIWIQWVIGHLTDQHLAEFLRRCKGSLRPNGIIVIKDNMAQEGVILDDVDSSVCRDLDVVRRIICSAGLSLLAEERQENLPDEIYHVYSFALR
HTT prom inh: inhibits huntingtin promoter activity. HEK293 HTT promoter firefly luciferase reporter, 24 h. Potency, µM (top dose mostly 57.5 µM), without a hit: at the highest dose activity change, negative = inhibition, usual class: inhibitors. 0.93% of 48,000 active. AID 1508623; further: potency means the concentration at half of the fitted maximal effect; nearly all actives have a fitted effect of over 50% in size
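Luminescence was read after Dual-Glo reagent and a 10 min room-temperature incubation. Values were normalized to vehicle (0% activity) and zero RLU (-100% activity). Reporter HEK293 cells had been exposed to compounds (up to 57.5 uM final) for 24 h.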
GPR32 ag: activates human resolvin D1 receptor GPR32. CHO-K1 GPR32 beta-arrestin PathHunter luminescence, 90 min; zero percent set by DMSO-only wells. activation, % at 76.9 µM. 2.5% of 48,000 active;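 active means activation of at least 60% and not above a set upper limit, about 1 call in 100 departs from these limits; inconclusive means activation of 40% to 60%, or above that upper limit; inactive means activation under 40%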; further: 0% is about no effect
Target sequence (O75388 whole entry, looked up): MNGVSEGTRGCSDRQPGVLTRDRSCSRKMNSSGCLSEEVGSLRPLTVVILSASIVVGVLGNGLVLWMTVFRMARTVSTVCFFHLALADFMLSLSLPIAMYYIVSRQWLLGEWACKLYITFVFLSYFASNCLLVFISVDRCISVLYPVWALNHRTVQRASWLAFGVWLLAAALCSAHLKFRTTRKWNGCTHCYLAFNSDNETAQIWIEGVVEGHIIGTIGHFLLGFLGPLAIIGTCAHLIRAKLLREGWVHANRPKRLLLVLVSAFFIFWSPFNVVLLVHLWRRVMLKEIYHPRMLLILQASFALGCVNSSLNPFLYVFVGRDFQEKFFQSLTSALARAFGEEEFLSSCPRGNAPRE
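PathHunter beta-arrestin recruitment in CHO-K1 cells stably expressing ProLink-tagged GPR32. Cells were exposed to compound for 90 min at 37 C, then chemiluminescence was read after 1 h detection at ambient temperature; DMSO served as basal control.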
* = called active by the depositor; ! = not confirmed by another sample; [ ] = remark or other dose. Unless noted, the call rests on the fitted dose curve; in most records, active means well fitted curve in the direction sought with a large enough effect; inconclusive means small, poorly fitted or top-dose-only effect, or another doubt; inactive means no such curve, though single readings can be large; an effect the other way counts as inactive or inconclusive.

For Cc1ccccc1C(=O)N1CCc2cc(N3CCC(NC(=O)Cc4ccccc4)C3)ccc21 (stereo not given) the results were NTMT1 inh -14%.
Screening CCc1ccc(S(=O)(=O)N(C(=O)Oc2ccccc2)c2ccc3oc(C)c(C(=O)OC)c3c2)cc1 returned HTT-AS promoter -91%, NTMT1 inh inconclusive, HTT prom inh 7.9µM* and GPR32 ag -13.
For Clc1cccc(C2=NC(c3cccs3)=Nc3ccc(Br)cc3N2)c1 the results were HTT-AS promoter 9%, NTMT1 inh 89µM*, HTT prom inh -13% and GPR32 ag -20.
Screening Cc1ccc(-n2ncc3c(N4CCN(C)CC4)ncnc32)cc1C returned HTT-AS promoter -17%, NTMT1 inh inconclusive, HTT prom inh -32% and GPR32 ag 75*.
Screening COc1ccc(CCC(=O)NCCc2nc3ccccc3n2CCOc2ccc(C)cc2)cc1 returned NTMT1 inh -26%.
Screening Cc1cnc(-c2ccccc2C(C)C)nc1NCC1CCN(c2cnccn2)CC1 returned NTMT1 inh 21%.
CC(C)(O)CS(=O)(=O)Nc1ccc2c(c1)CCN(C(=O)COc1cccnc1)C2 was read as NTMT1 inh -2%.
`CCC(=C(c1ccc(O)cc1)c1ccc(OCCNC)cc1)c1ccccc1` gave HTT-AS promoter -28%, NTMT1 inh 24µM* and HTT prom inh inconclusive.
Screening Cc1c(CC(=O)NCCc2ccccc2F)c(=O)oc2cc(O)c(Cl)cc12 returned HTT-AS promoter -8%, NTMT1 inh -14%, HTT prom inh -9% and GPR32 ag 8.
Screening CCOc1ccc(C(=O)Nc2ccc3nc(SCc4ccccc4)sc3c2)cc1 returned HTT-AS promoter -18%, NTMT1 inh 11%, HTT prom inh -20% and GPR32 ag 63*.
`C=C1CC/C=C(/CO)C(=O)C[C@@H]2[C@@H]1C[C@@]2(C)COC(C)=O` gave NTMT1 inh -7%[57.5 µM].
Screening COc1cccc(NC(=O)CSc2nccn2Cc2ccc3c(c2)OCO3)c1 returned HTT-AS promoter 6%, NTMT1 inh -4%, HTT prom inh 8% and GPR32 ag 75*.
`Cc1ccc(NC(=O)CSc2nc3ccc(NC(=O)COc4ccc(C)cc4)cc3s2)cc1` gave HTT-AS promoter -7%, NTMT1 inh 14%, HTT prom inh -8% and GPR32 ag 5.
Screening COc1ccc(C2Nc3ccccc3C(=O)N2Cc2cccnc2)cc1COc1c(C)cc(NC(C)=O)cc1C (stereo not given) returned NTMT1 inh 10%.
For Cc1ccc(CCNC(=O)c2ccc3nc(N4CCC(C)CC4)sc3c2)cc1 the results were HTT-AS promoter -73%, NTMT1 inh 1%, HTT prom inh 0.35µM* and GPR32 ag -9.
For CCn1c2ccccc2c2cc(CN3CCN(Cc4ccc(OC)c(OC)c4)CC3)ccc21 the results were HTT-AS promoter -32%, NTMT1 inh inconclusive, HTT prom inh -20% and GPR32 ag -22.
For CCOC(=O)c1ccnc(CNCC(=O)N(CC)CCN(C)C)c1 the results were NTMT1 inh 4%.
`Cc1ccc(S(=O)(=O)N2CCC(n3c(C)nc4cccnc43)CC2)c(C)c1` gave HTT-AS promoter -36%, NTMT1 inh -1%, HTT prom inh inconclusive and GPR32 ag inconclusive.
CCCNC(=O)C1CCN(Cc2cc3ccccc3n2Cc2ccccc2)CC1 was read as HTT-AS promoter -24%, NTMT1 inh 1%, HTT prom inh -30% and GPR32 ag -13.
For Cc1cccc(NC(=O)CSc2nnc(-c3cccs3)o2)c1 the results were HTT-AS promoter 25µM*, NTMT1 inh 18%, HTT prom inh 89% and GPR32 ag -12.
Screening C[C@H](Oc1cc(-n2cnc3ccc(CN4CCN(C)CC4)cc32)sc1C(N)=O)c1ccccc1C(F)(F)F returned NTMT1 inh 25µM*.
For CN(C)CCNC(=O)C1CCN(Cc2cc3ccccc3n2Cc2ccccc2)CC1 the results were HTT-AS promoter -31%, NTMT1 inh inconclusive, HTT prom inh inconclusive and GPR32 ag 64*.
For CCN(c1cc(C)cc(C)c1)S(=O)(=O)c1nnc(NC(=O)c2cccs2)s1 the results were HTT-AS promoter -21%, NTMT1 inh 11%, HTT prom inh -8% and GPR32 ag 34.
For Cc1ccc(NS(=O)(=O)c2ccc(-n3cccn3)cc2)c(Br)c1 the results were HTT-AS promoter -36%, NTMT1 inh 1%, HTT prom inh inconclusive and GPR32 ag 72*.
`CCOc1ccc(CCNC(=O)CSCc2nc(-c3cccc(C)c3)oc2C)cc1OCC` gave HTT-AS promoter -29%, NTMT1 inh -3%, HTT prom inh inconclusive and GPR32 ag -12.
`CCOc1ccccc1NC(=O)CSc1nc2ccccc2nc1Cc1ccc(C)cc1` gave HTT-AS promoter -31%, NTMT1 inh 15%, HTT prom inh -27% and GPR32 ag 71*.
For Nc1ncc(C(=O)NC2CN(C(=O)C3CC3)C2)c2ccc(-c3cccc(F)c3)nc12 the results were NTMT1 inh -1%.
Screening CCc1cnn2c(NCc3ccc[n+]([O-])c3)cc(N3CCCCC3CCO)nc12 (stereo not given) returned NTMT1 inh -6%[57.5 µM].
Screening COc1ccc(NS(=O)(=O)c2ccc3[nH]c4c(c3c2)CCCC4)cc1OC returned HTT-AS promoter -47%, NTMT1 inh -17%, HTT prom inh 20µM* and GPR32 ag 14.
For COc1ccc(CCNc2oc(COc3cccc(C)c3)nc2C#N)cc1OC the results were HTT-AS promoter -32%, NTMT1 inh 7%, HTT prom inh inconclusive and GPR32 ag 111*.
CCC(C)(C)c1ccc(CC(C)CN2C[C@@H](C)O[C@@H](C)C2)cc1 (stereo not given in full) was read as HTT-AS promoter -11%, NTMT1 inh -51%[57.5 µM], HTT prom inh -5% and GPR32 ag 113*.
Screening Cc1ccc(-c2nc3ccccc3s2)cc1NC(=O)c1ccc(-c2cccc(Cl)c2)o1 returned NTMT1 inh 6%.
Screening CN1CCN(c2ccc(-c3nc(-c4ccccc4)no3)cc2[N+](=O)[O-])CC1 returned HTT-AS promoter -90%, NTMT1 inh 1%, HTT prom inh inconclusive and GPR32 ag 83*.
Cc1ccccc1NCc1cccn1-c1nnc(N2CCOCC2)s1 was read as HTT-AS promoter -9%, NTMT1 inh -5%, HTT prom inh -22% and GPR32 ag 16.
